From PubChem BioAssay (NCATS)
Values joined by “and” are separate entries in the source; they are usually repeats but may differ in a detail not shown here. Equal values may be shown once. Results filed as inconclusive are left out. Active and inactive are the calls of the source. Calls follow the shape of the dose curve; as a rule, active = well fitted curve in the direction sought with a large enough effect; inconclusive = small, poorly fitted or top-dose-only effect, or another doubt; inactive = no such curve, though single readings can be large; an effect the other way counts as inactive or inconclusive. *1 amine or outer side, *2 acyl side, *3 side chain or, on linkers, in order; H or OH if unused. Where a SMILES comes first, the peptide text is derived from it. [ ]: non-standard residue; d: D form. ξ: configuration not given here. X4 = CC(C)=CCc1cc(C(O)C(N[*:1])C(=O)[*:2])ccc1O; ξPhe(βξ-Me) = CC(c1ccccc1)C(N)C(=O)O; GABA = NCCCC(=O)O

Tests used:
[1] = Primary qHTS for inhibitors of nuclear receptor binding SET domain protein 2 (NSD2) in an RCH-ACV wild type WT cells (2C) (AID 1645877); also: nearly all actives have a fitted effect of over 70% in size; also: potency is read from the fitted curve at half-maximal effect; as to activity change, negative = cell killing: % is scaled to controls: 0 for no effect and ±100 for the full control effect
[2] = target: Glutathione peroxidase 1 (Homo sapiens) (UniProt P07203); assay: Primary qHTS Assay for Inhibitors of Recombinant Selenoprotein Glutathione Peroxidase 1 (GPX1) (AID 1845191); also: nearly all actives have a fitted effect of over 65% in size; also: potency is read from the fitted curve at half-maximal effect; as to activity, negative = inhibition: % is scaled to controls: 0 for no effect and ±100 for the full control effect
How it was run: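 GPX1 10 nM, GR 100 nM, GSH 1 mM, NADPH 0.5 mM, CHP 0.5 mM (final). 30-min cpd preincubation, RT. Ex340/Em450 read t=0, t=15 min.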

[3] = target: Phospholipid hydroperoxide glutathione peroxidase GPX4 (Homo sapiens) (UniProt P36969); assay: Primary qHTS Assay for Inhibitors of Recombinant Selenoprotein Glutathione Peroxidase 4 (GPX4) (AID 1845192); also: nearly all actives have a fitted effect of over 65% in size; also: potency is read from the fitted curve at half-maximal effect; as to activity change, negative = inhibition: series mostly up to about 50 µM; % is scaled to controls: 0 for no effect and ±100 for the full control effect
How it was run: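 qHTS, GR-coupled: GPX4 200 nM + cpd 30 min RT → GSH 1 mM, NADPH 0.5 mM, GR 100 nM → CHP 0.5 mM start; fluor 340/450 at t0 and t15 min; no-enzyme wells as control.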

[4] = target: Luciferin 4-monooxygenase (Photinus pyralis) (UniProt P08659); assay: Primary firefly luciferase (FLuc) qHTS assay for identification of artifact compounds. (AID 1845220); also: nearly all actives have a fitted effect of over 60% in size;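 as to activity change, negative = inhibition: series mostly up to about 54 µM; plate controls were DMSO vehicle for no effect and no enzyme for full effect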
How it was run: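 qHTS, 15 min compound preincubation with substrate (10 uM luciferin, 10 uM ATP) at RT, then 10 nM FLuc; 5 min; luminescence; % inhibition vs no-enzyme/DMSO controls, 4-parameter Hill fit.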

[5] = Primary fluorescence-based thiol-reactive (MSTI) qHTS assay for identification of artifact compounds. (AID 1845221); also: nearly all actives have a fitted effect of over 65% in size; also: potency is read from the fitted curve at half-maximal effect;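 as to activity change, negative = thiol reactive: series mostly up to about 54 µM; thiol-reactive compounds lower the probe fluorescence signal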
How it was run: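 Curve-fitted percent inhibition (4-parameter Hill) derived from fluorescence, Ex 525/Em 598 nm, scaled with Acetyl-MSTI and MSTI; 1 h incubation at room temperature.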

[6] = tested on: Nanoluciferase (engineered Oplophorus gracilirostris luciferase); assay: Primary Nanoluciferase (NLuc) qHTS assay for identification of artifact compounds. (AID 1845222); also: series mostly up to about 54 µM
How it was run: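 Luminescence read-out of secreted NLuc in S16 cell conditioned medium (1:55); compounds tested with 15 min RT preincubation, then Nano-Glo substrate 1:100, 5 min. % inhibition vs no-enzyme and DMSO controls, 4-parameter Hill fit.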

[7] = Primary redox qHTS assay for identification of artifact compounds. (AID 1845223);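 also: 0% = DMSO and 100% = reference compound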
How it was run: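 Redox-cycling detection via DTT (250 uM final) oxidation coupled to Amplex Red (25 uM)/HRP (250 mU/mL) in HBSS. 15 min preincubation plus 30 min after DTT, room temperature. Ex/Em 525/598 nm; 4-parameter Hill fit against DMSO and 10 uM DA3003.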

Sequence of Phospholipid hydroperoxide glutathione peroxidase GPX4 (Homo sapiens) (P36969 whole entry, looked up): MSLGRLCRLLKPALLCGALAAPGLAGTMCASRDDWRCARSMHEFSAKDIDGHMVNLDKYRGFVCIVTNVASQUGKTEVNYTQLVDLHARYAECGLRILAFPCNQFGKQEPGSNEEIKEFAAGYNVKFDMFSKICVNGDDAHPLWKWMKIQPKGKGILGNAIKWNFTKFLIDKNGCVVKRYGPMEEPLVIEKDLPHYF
Sequence of Glutathione peroxidase 1 (Homo sapiens) (P07203 whole entry, looked up): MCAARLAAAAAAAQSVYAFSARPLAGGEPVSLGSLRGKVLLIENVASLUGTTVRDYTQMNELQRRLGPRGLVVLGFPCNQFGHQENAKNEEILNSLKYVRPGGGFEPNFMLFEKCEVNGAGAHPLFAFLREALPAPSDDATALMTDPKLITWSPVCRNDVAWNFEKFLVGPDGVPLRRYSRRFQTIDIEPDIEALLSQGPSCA

CC(C)(C)Nc1nc2cc(Cl)c(Cl)cc2nc1S(C)(=O)=O
inactive: Potency [2] | Potency [3] | Potency [4] | Potency [5] | Potency [6] | Potency [7]
active: Potency [1] 409 nM

COC(=O)c1cc(OC)cc(OC)c1C(=O)c1c(OC)cc2c(c1O)C1CCCC(C)(O2)O1 (stereo not drawn)
inactive: Potency [1] | Potency [2] | Potency [3] | Potency [4] | Potency [5] | Potency [6] | Potency [7]

CC(C)=C/C=C\[C@H](C)[C@H]1CC[C@]2(C)C[C@@H]3C(C)=CC(=O)C3/C(CO)=C\C[C@@H]12 (stereo partly drawn)
inactive: Potency [2] | Potency [3] | Potency [4] | Potency [5] | Potency [6] | Potency [7]
active: Potency [1] 11300 nM

COc1c(Nc2ncc(Cl)c(N[C@H]3[C@@H](C(N)=O)[C@@H]4C=C[C@H]3C4)n2)ccc2c1CC[C@@H](N1CCOCC1)CC2
inactive: Potency [2] | Potency [3] | Potency [4] | Potency [5] | Potency [6] | Potency [7]
active: Potency [1] 3250 nM

COCC1OC(OC(C)(C)C2CCC3(C)C=C(C4CCC5C4(C)CC(O)C4OC(C(C)(C)OC6OC(CO)C(O)C(O)C6NC(C)=O)CCC45C)CCC3O2)C(NC(C)=O)C(O)C1O (stereo not drawn)
inactive: outcome [1] inactive [at 9.23 µM] | Potency [2] | Potency [3] | activity change, negative = inhibition [4] 0.545% [at 11.6 µM] | activity change, negative = thiol reactive [5] 5.19% [at 11.5 µM] | activity, negative = inhibition [6] -0.592% [at 11.6 µM] | redox activity (% of DA3003) [7] 3.42% [at 11.5 µM]

COC(=O)C[C@H]1C(C)(C)[C@H](OC(=O)C(C)C)[C@@]2(O)C(=O)[C@]1(C)C1CC[C@]3(C)C(CC(=O)O[C@H]3c3ccoc3)[C@]13O[C@@H]32 (stereo partly drawn)
inactive: Potency [1] | Potency [2] | Potency [3] | Potency [4] | Potency [5] | Potency [6] | Potency [7]

C=C1CCC2C(C(C)(C)O)CCC2(C)CC(O)C(=C)CCC1O (stereo not drawn)
active: Potency [1] 10100 nM
inactive: Potency [2] | Potency [3] | Potency [4] | Potency [5] | Potency [6] | Potency [7]

C[C@@H]1N[C@H]2N(C1=O)c1ccccc1[C@@]2(O)C[C@@H]1C(=O)N[C@@H](C)c2nc3ccccc3c(=O)n21
inactive: Potency [1] | Potency [2] | Potency [3] | Potency [4] | Potency [5] | Potency [6] | Potency [7]

O=[N+]([O-])c1cccc2[nH]c(CNc3nc(N4CCOCC4)nc4c3ncn4-c3ccsc3)nc12
active: Potency [1] 64.9 nM | Potency [5] 10600 nM
inactive: Potency [2] | Potency [3] | Potency [4] | Potency [6] | Potency [7]

CC1=C(C(=O)O)/C(=C/CO[C@@H]2O[C@H](COC(=O)/C=C/c3ccc(O)cc3)[C@@H](O)[C@H](O)[C@H]2O)C(O)C1 (stereo partly drawn)
inactive: Potency [1] | Potency [2] | Potency [3] | Potency [4] | Potency [6] | Potency [7]
active: Potency [5] 1460 nM

CC1NC(=O)CCCNC(=O)C(Cc2c[nH]c3ccccc23)NC(=O)C(C)NC(=O)C(C(C)C)NC(=O)C(C(C)c2ccccc2)NC(=O)C(C(C)C)NC1=O (stereo not drawn) (cyclo([GABA]AV[ξPhe(βξ-Me)]VAW); configuration not given here)
inactive: Potency [1] | Potency [2] | Potency [3] | Potency [4] | Potency [5] | Potency [6] | Potency [7]

CC1CC[C@]2(C(=O)O)CC[C@]3(C(=O)O)C(=CCC4[C@@]5(C)CC[C@H](O[C@@H]6O[C@H](CO)[C@@H](O)[C@H](O)[C@H]6O)C(C)(C)C5CC[C@]43C)C2C1C (stereo partly drawn)
inactive: Potency [1] | Potency [2] | Potency [3] | Potency [4] | Potency [5] | Potency [6] | Potency [7]

CC(C)(C)c1ccc(S(=O)(=O)NCc2ccc(C(=O)Nc3cccnc3)cc2)cc1
active: Potency [1] 163 nM
inactive: Potency [2] | Potency [3] | Potency [4] | Potency [5] | Potency [6] | Potency [7]

C=C(CO[C@@H]1O[C@H](CO[C@@H]2OC[C@](O)(CO)[C@H]2O)[C@@H](O)[C@H](O)[C@H]1O)C1Cc2cc(C(C)=O)ccc2O1 (stereo partly drawn)
active: Potency [5] 5190 nM
inactive: Potency [1] | Potency [2] | Potency [3] | Potency [4] | Potency [6] | Potency [7]

Cc1c(C(=O)N2CCOc3ccc(-c4ccc(N)nc4)cc3C2)ccc(S(C)(=O)=O)c1F
active: Potency [1] 1.83 µM and 3.32 µM
inactive: Potency [2] | Potency [3] | Potency [4] | Potency [5] | Potency [6] | Potency [7]

CC(C)[C@H]1CC[C@@]2(O)COC(=O)[C@H]2[C@@H]1/C=C(\CO)C(=O)O
inactive: Potency [1] | Potency [2] | Potency [3] | Potency [4] | Potency [5] | Potency [6] | Potency [7]

CC1CCC2C(C(=O)O)=COC(O[C@@H]3O[C@H](CO)[C@@H](O)[C@H](O)[C@H]3O)C12 (stereo partly drawn)
inactive: Potency [1] | Potency [2] | Potency [3] | Potency [4] | Potency [6] | Potency [7]
active: Potency [5] 5850 nM

CN(C)C1CCN(C(=O)c2ccc(NC(=O)Nc3ccc(-c4nc(N5CCOCC5)nc(N5CCOCC5)n4)cc3)cc2)CC1
active: Potency [1] 33.2 nM
inactive: Potency [2] | Potency [3] | Potency [4] | Potency [5] | Potency [6] | Potency [7]

COc1c2c(c(C)c3c1C(=O)OC3)OC1(C)CC(O)C34OC(OC)(OC3(C)C)C(O)CC4(C)C1C2 (stereo not drawn)
inactive: Potency [1] | Potency [2] | Potency [3] | Potency [4] | Potency [5] | Potency [6] | Potency [7]

CC(=O)C12OC(C)(C)OC1CC1C3CCC4=CC(=O)C=CC4(C)C3(F)C(O)CC12C (stereo not drawn)
active: Potency [1] 6.5 nM
inactive: Potency [2] | Potency [3] | Potency [4] | Potency [5] | Potency [6] | Potency [7]

CCn1c(=O)c(-c2ccn[nH]2)cc2c(C)nc(N)nc21
active: Potency [1] 1180 nM | Potency [2] 4090 nM | Potency [3] 2550 nM
inactive: Potency [4] | Potency [5] | Potency [6] | Potency [7]

CC(C)=CCc1cc(C(O)C2NC(=O)CNC(=O)C(Cc3c[nH]c4ccccc34)NC(=O)C3CCCN3C(=O)CNC(=O)C(C(C)C)NC(=O)CNC2=O)ccc1O (stereo not drawn) (cyclo(G[X4]GVGPW); configuration not given here)
inactive: activity change, negative = cell killing [1] -18.5% [at 9.23 µM] | Potency [2] | Potency [3] | activity change, negative = inhibition [4] -7.99% [at 11.6 µM] | activity change, negative = thiol reactive [5] 158% [at 11.5 µM] | activity, negative = inhibition [6] -5.03% [at 11.6 µM] | redox activity (% of DA3003) [7] 10.2% [at 11.5 µM]

CC(C)c1cc(C(=O)N2CC[C@H](NC(=O)C3CC3)C2)n[nH]1
inactive: Potency [1] | Potency [2] | Potency [3] | Potency [4] | Potency [5] | Potency [6] | Potency [7]

C[C@@H]1O[C@@H](OC[C@H]2O[C@@H](OC(CCCCc3ccc(O)cc3)CCc3ccc(O)cc3)[C@H](O)[C@@H](O)[C@@H]2O)[C@H](O)[C@H](O)[C@H]1O (stereo partly drawn)
active: Potency [5] 7930 nM
inactive: Potency [1] | Potency [2] | Potency [3] | Potency [4] | Potency [6] | Potency [7]
